50 compounds from PubChem BioAssay AID624171 (National Center for Advancing Translational Sciences (NCATS), 2012) can be followed below.

About 1,200 (0.29%) of roughly 410,000 compounds were called active. Another 2% or so got no clear call; they are omitted. Shown is part of a subset that was picked to be rich in actives. Values without a mark were called inactive. Calls follow the shape of the dose curve; as a rule, active = well fitted activation curve with a large enough effect; inconclusive = small, poorly fitted or top-dose-only effect; inactive = flat fitted curve, though single readings scatter.
Potency is read from the fitted curve at half-maximal effect.

The assay is described as follows: qHTS of Nrf2 Activators. Also: nearly all actives have a fitted effect of over 65% in size. As to activation: % of control where 0% means no effect. Particulars: AREc32 ARE-luciferase reporter (MCF7-derived line), luminescence, 24 h; series mostly up to 46.1 µM; activation: at the top concentration. An excerpt:
Many diseases have some form of oxidative stress injury and ties to inflammation, causing a host of problems for the patient. The antioxidant response element (ARE) plays an important role in alleviating the harmful effects of oxidative stress. The antioxidant response element (ARE) is a transcriptional regulatory element involved in the activation of genes coding for a number of antioxidant proteins and detoxifying enzymes. These enzymes work in concert to protect tissues from oxidative insults and chemical toxicities in human hepatocytes and immune cells. The protective effects of ARE activation are primarily triggered through Nrf2 (NF-E2-related factor) binding to and activating AREs. It is known that Nrf2 controls the production of over 250 antioxidant and detoxification proteins (Hu et al., 2006), thereby protecting tissues by increasing cellular antioxidant content and suppressing inflammatory signaling pathways. The transcription factor Nrf2 is a central link between oxidative chemicals, such as phenolic antioxidants and electrophilic compounds, and the activation of ARE. Nrf2 levels are constitutively low as a consequence of its interaction with Keap1, which targets its degradation (Zipper and Mulcahy, 2002). Electrophiles react with key cysteine residues in Keap1, releasing Nrf2 and allowing its translocation to the nucleus. Once within the nucleus, Nrf2 complexes with coactivators such as p300, and binds to the AREs to induce gene transcription of cytoprotective enzymes, resulting in the prevention of toxicity. Activation of Nrf2 protects tissues by increasing cellular antioxidant content and suppressing inflammatory signaling pathways. Identifying novel and potent Nrf2 activators by using the AREc32 cell line to detect ARE activation by small molecules will lead to the identification and development of probes to study protective pathways in multiple tissues. These specific probes are essential to study the ARE pathway, and eventually to determine whether this pathway does activate genes that could protect against a host of diseases, including cardiovascular diseases, obesity, diabetes, Alzheimer's, and Parkinson's disease.
This project's aim is to identify novel and potent Nrf2 activators by using the AREc32 cell line to detect ARE activation by small molecules, which will lead to the identification and development of probes to study the ARE pathway.
NIH Chemical Genomics Center [NCGC]
NIH Molecular Libraries Probe Centers Network [MLPCN]
Assay Submitter (PI): Curtis Klaassen, University of Kansas Medical Center
5 uL of 1000 cells/well of AREc32_Fluc cells are seeded into 1536-well plate in OPTI-MEM medium with 5% FBS. The plates are incubated overnight at 37 deg C with 5% CO2. Then through pin tool transfer, 23 nL of compounds are added to each well before a 24 hr incubation at 37 deg C with 5% CO2. After the addition of 2.5 uL of Steady-Glo. the plates are kept at RT for 30 min, before they are read on the ViewLux.
With `C=CCSc1nsc(NC(=O)Nc2cccc(C(C)=O)c2)n1`, the activation is -0.163% [at 9.22 µM].

As to `Cc1csc(NC(=O)Nc2ccccc2[N+](=O)[O-])n1`, the Potency was 4.47 µM (active).

On to `O=[N+]([O-])c1ccc2oc(-c3cccc(O)c3)nc2c1`, for which the Potency was 6.31 µM (active).

For the compound `O=C(Nc1ccccc1Cl)Nc1cccc2cccnc12`, the Potency was 12.6 µM (active).

For the compound `COc1cccc(C(c2c(O)cc(C)n(Cc3ccco3)c2=O)N2CCN(c3ccccc3)CC2)c1` (stereo not given), the “activation” value was -0.424%.

`CC(C)c1cc(NCc2ccccn2)n2c(nc3ccccc32)c1C#N`: the “activation” value was -0.266%.

On to `C=CCSc1nnc2c(n1)-c1cccc3cccc-2c13`, for which the Potency is 12.6 µM (active).

Regarding `COCc1c(C(=O)OCC(=O)Nc2ccc(OC(F)F)cc2)oc2ccccc12`, the “activation” value was -0.783%.

As to `CCn1c2ccccc2c2nnc(N3CCN(c4cc(C)ccc4C)CC3)nc21`, the “activation” value is -0.21%.

With `CCSc1ncc(Cl)c(C(=O)Nc2c(C(=O)c3ccccc3)oc3ccccc23)n1`, the “activation” value was 1.26%.

On to `COC(=O)c1sccc1NC(=O)c1csc2c1CCCC2`, for which the Potency was 11.2 µM (active).

As to `COc1ccc(Oc2c(Cl)cnn(-c3ccccc3)c2=O)cc1`, the Potency is 12.6 µM (active).

Turning to `CCOC(=O)c1ccc(N2C(=O)c3[nH]nc(-c4ccccc4)c3C2c2ccc(C(C)C)cc2)cc1` (stereo not given), the “activation” value is -0.391%.

Consider `COc1cccc(C(=O)NCC(=O)OCc2cc(=O)n3ccsc3n2)c1`, for which the “activation” value was 0.717%.

In the case of `Cc1nc(-c2ccccc2)sc1-c1nnc(C2CC2)o1`, the Potency was 15.8 µM (active).

Consider `COc1ccccc1N1CCN(S(=O)(=O)CCNC(=O)COc2ccc(F)cc2)CC1`, for which the “activation” value is 2.57%.

As for `COc1cccc(C(=O)N(Cc2cccc(Cl)c2)Cc2ccco2)c1`, the “activation” value is 8.54%.

For the compound `Fc1cccc(-n2ncc3c2ncn2nc(-c4ccccc4Cl)nc32)c1`, the “activation” value was 8.11%.

For the compound `CC(=O)c1nn(-c2ccc(OC(F)(F)F)cc2)nc1Nc1ccccc1`, the “activation” value is 1.31%.

Take `COc1ccc(-c2nnc(SCC(=O)Nc3ccc(C(C)C)cc3)nc2-c2ccc(OC)c(OC)c2)cc1OC`: the “activation” value was 4.8%.

On to `CCc1ccccc1OCC(=O)Nc1nnc(C2CC2)s1`, for which the “activation” value was -0.969%.

Take `CCn1cc(C(=O)N2CCN(c3cc(Cl)ccc3C)CC2)c(=O)c2cc(S(=O)(=O)N3CCCC3)ccc21`: the “activation” value was 0.498%.

For the compound `CCNC(=O)c1cc2n(n1)CCCN(Cc1ccc(C)cc1)C2=O`, the “activation” value was -0.449%.

Turning to `Cn1c(=O)c2c(n3c4ccccc4nc13)NC(=O)CC2c1cccc(Cl)c1` (stereo not given), the “activation” value was 1.12%.

With `CCN(CC)CCNc1ncnc2c1cnn2-c1cc(Cl)ccc1C`, the “activation” value was 9.13%.

For the compound `CCCOc1ccc(-c2cccc(NS(=O)(=O)c3ccccc3)c2)nn1`, the “activation” value was 5.26%.

`CC(C)C(=O)Nc1nc2c(s1)CC(C(C)(C)C)CC2` (stereo not given): the “activation” value was 8.99%.

Regarding `c1ccc(-c2ccnc3nc(-n4cccc4)nn23)cc1`, the Potency is 12.6 µM (active).

For `COc1ccc(NC(=O)c2ccc3nc(C(C)C)oc3c2)cc1OC`, the “activation” value is 9.79%.

`Cc1cc(C)nc(NS(=O)(=O)c2ccc(NC(=O)c3cc(=O)c4ccc(C)c(C)c4o3)cc2)n1`: the “activation” value is -0.437%.

For the compound `COc1ccc2c(Cl)c(-c3nnco3)sc2c1`, the “activation” value was 2.03%.

Take `CC(C)(C)OC(=O)N1CCC(c2c(C(=O)N3CCc4ccccc4C3)cnn2-c2ccc(F)cc2)CC1`: the “activation” value is 0.152%.

With `CCOc1ccc(CCNC(=O)c2ccc3c(c2)sc2nc(-c4ccc(F)cc4)cn23)cc1OCC`, the “activation” value is 3.06%.

For `Cc1cc(C)cc(NC(=O)COC(=O)c2cc(C)oc2C)c1`, the “activation” value is 0.443%.

On to `COc1ccccc1CNC(=O)CCCCn1c(=O)c2ccccc2n(CC(=O)Nc2cc(Cl)ccc2C)c1=O`, for which the “activation” value is -0.0006%.

For `Cc1ccc2[nH]c3c(=O)n(CC(=O)NC(C)C)ncc3c2c1`, the “activation” value was -0.0426%.

For the compound `COc1ccc(NC(=O)CCc2nnc3n(CC(C)C)c(=O)c4ccccc4n23)cc1OC`, the “activation” value is 0.545%.

For the compound `Cn1nc(-c2ccccc2)c(-c2ccccc2)c(C(=O)Nc2ccc(S(N)(=O)=O)cc2)c1=O`, the “activation” value was 4.53%.

Regarding `O=C1CSC2(C(=O)N(Cc3ccccc3)c3ccccc32)N1c1cccc(F)c1` (stereo not given), the “activation” value was 1.27%.

As for `O=C(Nc1ccc(OC(F)(F)F)cc1)C1CCCN(S(=O)(=O)c2ccc(Br)s2)C1` (stereo not given), the “activation” value is -0.453%.

On to `CNc1ccc(-c2nc(-c3ccccc3C)no2)cc1[N+](=O)[O-]`, for which the “activation” value was 5.97%.

For the compound `Cc1ccccc1C(=O)OC1OC(=O)C(Cl)=C1Nc1ccccc1` (stereo not given), the Potency was 15.8 µM (active).

As to `O=C(Nc1nnc(-c2ccccc2F)s1)c1ccccc1F`, the Potency is 3.16 µM (active).

Take `O=C(CN1C(=O)COc2ccc(Cl)cc21)Nc1ccc(N2CCOCC2)cc1`: the “activation” value was -0.414%.

As to `COc1ccccc1CNC(=O)c1ccc(CS(=O)c2ccccc2Cl)o1` (stereo not given), the “activation” value is 0.406%.

Regarding `CCCCN(CCCNC(=O)c1cc(Nc2ccccc2OC)nc2ccccc12)c1ccccc1`, the “activation” value is 0.34%.

As for `COc1cccc(CNC(=O)CSc2c3c(nc4cc(Cl)ccc24)CCCC3)c1`, the “activation” value is 19.1%.

Take `c1ccc(Cc2c(-c3ccco3)nc3c4ccccc4ccn23)cc1`: the Potency was 6.31 µM (active).

For the compound `COc1ccccc1-c1nnc(SCC(N)=O)o1`, the “activation” value is 19.2%.

Regarding `COc1ccc(NC(=O)c2sc3nc(-c4cc5cccc(OC)c5oc4=O)[nH]c(=O)c3c2C)cc1`, the “activation” value was -0.615%.
